# From PubChem BioAssay (NCATS)
# Results filed as inconclusive are left out. A call without a number means that no potency is given here. Calls of active or inactive are those of the source. Calls follow the shape of the dose curve; as a rule, active = well fitted curve in the direction sought with a large enough effect; inconclusive = small, poorly fitted or top-dose-only effect, or another doubt; inactive = no such curve, though single readings can be large or run the other way.
# Target: Metallo-beta-lactamase type 2 (Klebsiella pneumoniae) (UniProt C7C422)
# Sequence (C7C422 whole entry, looked up): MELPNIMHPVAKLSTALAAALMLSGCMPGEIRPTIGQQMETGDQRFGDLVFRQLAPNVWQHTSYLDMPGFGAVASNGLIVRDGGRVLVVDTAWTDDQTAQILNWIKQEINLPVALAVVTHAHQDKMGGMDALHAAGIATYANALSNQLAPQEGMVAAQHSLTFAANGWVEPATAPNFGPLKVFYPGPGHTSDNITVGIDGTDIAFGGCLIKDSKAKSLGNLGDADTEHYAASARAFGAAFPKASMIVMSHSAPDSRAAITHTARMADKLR
# Assay: qHTS to identify inhibitors of the New Delhi Metallo-beta-lactamase (NDM): assay validation screen against the NCATS LOPAC Collection (AID 1794843);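 also: nitrocefin turnover by NDM-1 measured as 485 nm absorbance at plateau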
# Settings: NDM-1 enzyme, nitrocefin hydrolysis, absorbance 485 nm; series mostly up to 38.4 µM
# Text: Assay Submitter (PI): James Inglese Ph.D., Patricia Dranchak Ph.D., Mahesh Aitha Ph.D.
# Assay Development and Screening Technology Laboratory (ADST)
# National Center for Advancing Translational Sciences (NCATS), Rockville, MD
# National Institute of Health (NIH), Bethesda, Maryland
# The metallo-beta-lactamases (MBL) are a main antibiotic resistance mechanism evolved by bacteria. There is an urgent clinical need for MBL inhibitors to mitigate this growing threat. To support a machine-based learning study, qHTS has been used to experimentally test inhibitors identified by prediction tools.
# PROTOCOL TABLE (as described by Inglese et al., 2007)
# SEQUENCE No. (e.g., 1, 2, 3, etc.); […] (e.g., enzyme, Incubation, Reagent, etc.); VALUE; DESCRIPTION
# 1; NDM-1; 4 uL of 3 nM enzyme in 50 mM HEPES (pH 7.0), 1 uM Zn2SO4, 0.01% Tween20; Use BioRaptr to dispense into Aurora black, clear bottom low base 1536-well plates
# 2; Compounds; 23 nL; Use Pin Tool (Wako) to transfer DMSO control and library compounds in DMSO
# 4; Reagent; 2 uL of 50 uM nitrocefin
# 6; Detector; Absorbance at 485 nm (bandwidth = 5 nm, 25 flashes/well) on Tecan Infinity
# NOTES (numbers refer to sequence above)
# 1; Column 1 of each plate received assay buffer without enzyme and columns 2-48 received enzyme for a final assay concentration of 2 nM.
# 2; Control plate contained DMSO in columns 1, 2, 3, and 4.
# 3; Compound interaction with enzyme.
# 5; Substrate interaction with enzyme, plateau phase of kinetics.
# 6; Default reader settings were applied for absorbance read at 485 nm, bandwidth = 5 nm, 25 flashes/well.
# Inglese J, Shamu CE, Guy RK. 2007. Reporting data from high-throughput screening of small-molecule libraries. Nat Chem Biol. doi:10.1038/nchembio0807-438
# Yasgar A, Shinn P, Jadhav A, Auld D, Michael S, Zheng W, Austin CP, Inglese J, Simeonov A. 2008. Compound Management for Quantitative High-Throughput Screening. J Lab Autom 13:79 - 89. doi:10.1016/j.jala.2007.12.004
row,SMILES,Potency
1,Oc1cc2c(cc1O)C(c1ccccc1)CNCC2 (stereo not given),inactive
2,O=C(O)C1=CCNCC1,inactive
3,CC[C@H](NC(=O)c1c(C)c(-c2ccccc2)nc2ccccc12)c1ccccc1,inactive
4,CC(=O)NNC(=O)N1Cc2ccccc2Oc2ccc(Cl)cc21,inactive
5,NC1CCN(O)C1=O (stereo not given),inactive
6,O=c1onc2cnc3ccccc3n12,inactive
7,C=CCNc1ncnc2ccc(Br)cc12,inactive
8,O=c1[nH]ccc2c(O)cccc12,inactive
9,O=C(O)c1ccccc1Nc1cccc(OCc2ccc3ccccc3n2)c1,inactive
10,CC[N+](CC)(CC)CC(=O)Nc1c(C)cccc1C,inactive
11,Cc1nc(N=Nc2ccc(C(=O)O)cc2)c(COP(=O)(O)O)c(C=O)c1O,inactive
12,CC(=O)N[C@@H](Cc1c[nH]c2ccccc12)C(=O)OCc1cc(C(F)(F)F)cc(C(F)(F)F)c1,inactive
13,NCC(O)(CS(=O)(=O)O)c1ccc(Cl)cc1 (stereo not given),inactive
14,Cc1nc(N=Nc2cc(S(=O)(=O)O)c3cc([N+](=O)[O-])cc(S(=O)(=O)O)c3c2)c(COP(=O)(O)O)c(C=O)c1O,inactive
15,COc1cc(CNC(=O)CCCCCCC(C)C)ccc1O,inactive
16,C[C@@H](NCCc1ccc(O)cc1)[C@@H](O)c1ccc(O)cc1,inactive
17,Nc1ncnc2c1nc(Br)n2C1OC2COP(=O)(O)O[C@@H]2C1O (stereo not given in full),inactive
18,CSC(N)=NCCC[C@H](N)C(=O)O,inactive
19,Nc1ccc2c3c(cccc13)C(=O)NC2=O,inactive
20,Nc1nc2c(nc(Br)n2C2OC3COP(=O)(O)O[C@@H]3C2O)c(=O)[nH]1 (stereo not given in full),inactive

row,SMILES,Potency
1,NC(N)=[N+]1CCc2ccccc2C1,inactive
2,O=C(O)CCC/C=C\C[C@@H]1[C@@H](/C=C/[C@H](O)C2Cc3ccccc3C2)[C@@H](F)C[C@@H]1O,inactive
3,CC(C)(C)c1ccc(/C=C/C(=O)Nc2ccc3c(c2)OCCO3)cc1,inactive
4,COc1cc(CC(=O)O)ccc1O,inactive
5,C=C1C[C@@]23CC[C@H]4[C@@](C)(CCC[C@@]4(C)C(=O)OC4OC(CO)C(O)C(O)C4O)[C@@H]2CC[C@]1(OC1OC(CO)C(O)C(O)C1OC1OC(CO)C(O)C(O)C1O)C3 (stereo not given in full),inactive
6,O=C(O)c1cc(=O)cc(C(=O)O)[nH]1,inactive
7,Nc1ncnc2c1nc(Sc1ccc(Cl)cc1)n2[C@H]1OC2COP(=O)(O)O[C@@H]2C1O (stereo not given in full),inactive
8,c1ccc2nc(C3=NCCN3)ccc2c1,inactive
9,CCC(=O)N1CCN(C(=O)c2ccccc2)CC1,inactive
10,Cn1c(=O)c2[nH]c(-c3ccc(S(=O)(=O)O)cc3)nc2n(C)c1=O,inactive
11,N#CC(=C(\N)Sc1ccccc1N)/C(C#N)=C(/N)Sc1ccccc1N,inactive
12,CCCCCCN(CCCCCC)C(=O)Cc1c(-c2ccc(F)cc2)[nH]c2ccccc12,inactive
13,CCN(CC)CCOC(=O)c1cc(Cl)c(N)cc1OC,inactive
14,Cn1cc(C(=O)OCC2CCN(CCNS(C)(=O)=O)CC2)c2ccccc21,inactive
15,CC(N)=NCCCC[C@@H](N)C(=O)O,inactive
16,N[C@@H](Cc1ccc(O)c(I)c1)C(=O)O,inactive
17,C#CCn1c(=O)c2c(ncn2C)n(C)c1=O,inactive
18,CCCCCCC(=O)OC1CC(C)(C)NC(C)(C)C1,inactive
19,NC1(C(=O)O)CCc2cc(C(=O)O)ccc21 (stereo not given),inactive
20,Oc1ccc(/C=C/c2ccc(/C=C/c3ccc(O)cc3)c(Br)c2)cc1,inactive
